This passage reports inhibition results from PubChem BioAssay AID651661 (Broad Institute, 2012).

The campaign covered roughly 350,000 compounds. About 2,300 (0.66%) were called active. Shown is part of a subset that was picked to be rich in actives. Unmarked numbers belong to inactive results.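 How the source made its calls: active means mean inhibition of at least 50% after viability correction, with every replicate also passing that limit; inconclusive means mean reaches 50% but only one of two replicates passes; inactive means the rest.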

This experiment in a line: blockers of EWS/Fli transcriptional output – A673 cells, NR0B1 luciferase, luminescence, MLPCN library, primary screen (AID 651661).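 Further: firefly luciferase signal divided by Alamar Blue viability fluorescence both relative to DMSO.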 To be noted: A673 NR0B1-luciferase reporter, viability-normalised; at 12.6 µM; active compounds read high.
Take `COc1ccc(OC)c(NC(=O)c2sc3nc(C)cc(C)c3c2N)c1`: the inhibition is -6%.
Consider `CC1(C(=O)NCc2ccc(F)c(F)c2)Cc2c(-c3ccc4c(c3)OCO4)ccnc2O1` (stereo not given), for which the inhibition was 60.1% (active).
Consider `CCOc1cc2[nH]c(=S)n(Cc3ccc(C(=O)N4CCN(C)CC4)cc3)c(=O)c2cc1OCC`, for which the inhibition is 67.5% (active).
`CC(C)NC(=O)Nc1ccc2c(c1)C(=O)N([C@@H](C)CO)C[C@H](C)[C@H](CN(C)C(=O)c1ccccc1)OCCCC[C@@H](C)O2`: the inhibition was 5.19%.
As to `CC(C)NC(=O)N(C)C[C@@H]1Oc2ncc(C#Cc3ccncc3)cc2C(=O)N([C@@H](C)CO)C[C@@H]1C`, the inhibition was -7.78%.
Regarding `COc1ccc2c3c(n(C)c2c1)[C@H](CO)NCC31CCN(C(=O)Nc2ccccc2F)CC1`, the inhibition is 9.22%.
As to `O=C(C[C@H]1C=C[C@@H](NC(=O)NC2CCCCC2)[C@@H](CO)O1)NCc1ccc(Cl)cc1`, the inhibition is -5.17%.
Turning to `O=C(c1ccccc1)N1CC(=O)N2[C@@H](CO)[C@H](c3ccc(C#CC4CC4)cc3)[C@@H]2C1`, the inhibition was -6.36%.
Turning to `O=C(NCC[C@H]1CC[C@@H](NS(=O)(=O)c2cccc(Cl)c2)[C@@H](CO)O1)c1cnccn1`, the inhibition is -2.88%.
On to `C[C@@H]1CN([C@H](C)CO)C(=O)c2cc(NS(=O)(=O)c3cn(C)cn3)ccc2O[C@@H]1CN(C)Cc1ccc(C(=O)Nc2ccccc2N)cc1`, for which the inhibition is -4.91%.
Regarding `Cc1cccc(-n2ncc(Cl)c(Cl)c2=O)c1`, the inhibition was 79.8% (active).
On to `CC(C)NC(=O)N1C[C@@H]2[C@H](c3ccccc31)[C@@H](CO)N2Cc1ccc(Cl)cc1`, for which the inhibition was 14.5%.
Take `CCC(=O)Nc1ccc2c(c1)C(=O)N(C)[C@H]1CC[C@H](CC(=O)NC3Cc4ccccc4C3)O[C@H]1CO2`: the inhibition is 4.71%.
The same measure for `C[C@H](CO)N1C[C@H](C)[C@@H](CN(C)Cc2ccc(-c3ccccc3)cc2)Oc2ccc(NC(=O)CCCN(C)C)cc2CC1=O`: 4.89%; for `CC(C)(C)OC(=O)N(Cc1ccccc1)Cc1ccc(OCc2cccc(NC(=O)c3ccccc3)c2)cc1`: 11.8%.
For `COc1cccc(-n2c(=S)[nH]c3c(oc4ccccc43)c2=O)c1`, the inhibition was -11.6%.
As to `COc1cccc(S(=O)(=O)N(C)C[C@@H]2Oc3ncc(-c4cccc(C(=O)N(C)C)c4)cc3C(=O)N([C@H](C)CO)C[C@H]2C)c1`, the inhibition was -6.58%.
The value for `CCOCCC(=O)Nc1ccc2c(c1)c(=O)n(C)n2-c1ccc2ccccc2c1` was 56.3% (active); that for `CC(=O)Nc1ccc2nc(NC(=O)CS(=O)(=O)c3ccc(F)cc3)sc2c1` was -3.37%; that for `CN1CCN(C(=O)C[C@H]2CC[C@H]3[C@H](COc4ccc(NC(=O)C5CC5)cc4C(=O)N3C)O2)CC1` was 0.362%.
With `O=C(C1CCOCC1)N1CC(=O)N2[C@H](CO)[C@H](c3ccc(C#Cc4cccc(F)c4)cc3)[C@H]2C1`, the inhibition is 3.5%.
The same measure for `O=C(NCc1ccncn1)[C@@H]1[C@@H](CO)[C@@H]2Cn3c(ccc(-c4ccc(F)cc4)c3=O)[C@@H]2N1CC1CC1`: 5.67%; for `COc1ccc(S(=O)(=O)N(C)C[C@@H]2Oc3ccc(NC(=O)C4CC4)cc3CC(=O)N([C@@H](C)CO)C[C@H]2C)cc1`: -1.28%.
Take `COCC(=O)Nc1ccc2c(c1)C(=O)N(C)[C@@H]1CC[C@@H](CC(=O)NCC(F)(F)F)O[C@H]1CO2`: the inhibition is -7.87%.
As to `COCC(=O)N1CC(=O)N2[C@H](CO)[C@@H](c3ccc(C#CC4CCCC4)cc3)[C@H]2C1`, the inhibition is -0.851%.
In the case of `O=C(CCl)N(Cc1cccc([N+](=O)[O-])c1)c1cccc(Cl)c1`, the inhibition is 60% (active).
For the molecule `COC(=O)C1=C(C)N(Cc2ccc(C(F)(F)F)cc2)C(=NCc2ccc(C(F)(F)F)cc2)NC1c1cccc(Cl)c1` (stereo not given), the inhibition is 55.4% (active).
As to `C[C@@H]1CCCCO[C@@H](CN(C)Cc2ccc3c(c2)OCO3)[C@@H](C)CN([C@@H](C)CO)C(=O)c2cc(NC(=O)Nc3ccccc3)ccc2O1`, the inhibition is -8.42%.
On to `CN(CCO)c1ccc(/C=N/Nc2nncc3ccccc23)cc1`, for which the inhibition is 67.2% (active).
Take `COc1ccc2c3c(n(C)c2c1)[C@@H](CO)N(C(=O)c1ccccn1)CC31CN(C)C1`: the inhibition is 2.95%.
Turning to `CC(NC(=S)Nc1ccc(OC(F)F)cc1)c1ccc(F)cc1` (stereo not given), the inhibition was 0.035%.
On to `O=C(Nc1ccc(Cl)cc1)C1Cc2c(-c3ccc4c(c3)OCO4)ccnc2O1` (stereo not given), for which the inhibition is 8.69%.
The value for `CO[C@@H]1CN(C)C(=O)c2ccc(NC(=O)c3ccc(F)cc3)cc2OC[C@H](C)N(C)C[C@H]1C` was 4.5%; that for `OCCN1CCN(C(=S)c2ccc(-c3ccccc3)cc2)CC1` was 69% (active); that for `C[C@H](CO)N1C[C@H](C)[C@@H](CN(C)S(=O)(=O)c2cn(C)cn2)OCCCC[C@H](C)Oc2ccc(NC(=O)Cc3ccccc3)cc2C1=O` was 2.69%.
With `Cc1ccc(-c2cc(=O)c3ccc(F)cc3[nH]2)cc1`, the inhibition is -5.43%.
Turning to `Cc1ccccc1-c1ccc([C@H]2[C@@H](CO)N3C(=O)CN(C(=O)c4ccncc4)C[C@H]23)cc1`, the inhibition was 0.78%.
Consider `CO[C@H]1CN(C)C(=O)c2cc(NC(=O)C3CC3)ccc2OC[C@@H](C)N(CCc2ccccc2)C[C@H]1C`, for which the inhibition was -1.43%.
For `COc1ccc(-c2nc3ccc(Br)cn3c2Cc2ccc(C)cc2)cc1OC`, the inhibition was -33.3%.
In the case of `COc1ccc(/C=C2/SC(=O)N(CCCCCC(=O)Nc3ccccc3C(=O)O)C2=S)cc1`, the inhibition was 55.1% (active).
For `C[C@@H]1CN([C@H](C)CO)C(=O)c2cc(NC(=O)Nc3ccc(F)cc3)ccc2O[C@@H](C)CCCCO[C@@H]1CN(C)CC1CCCCC1`, the inhibition was 58.8% (active).
On to `COc1ccc(NC(=O)C2(C)Cc3c(-c4ccc(C(N)=O)cc4)ccnc3O2)cc1` (stereo not given), for which the inhibition is 9.42%.
Regarding `CCOc1ccccc1N1CCN(C(=O)COc2ccc3c(C)cc(=O)oc3c2)CC1`, the inhibition was 6.43%.
With `Clc1cccc(-c2nc(NCC3CCCO3)c3ccccc3n2)c1` (stereo not given), the inhibition was 15.1%.
Turning to `COc1cccc(-c2cnc3c(NC(C)=O)cc(-c4cc(F)ccc4OC)cn23)c1`, the inhibition is 41.5%.
Regarding `CC(=O)Nc1ccc(C=Cc2ccc([N+](=O)[O-])cc2)cc1`, the inhibition was -72.7%.
As for `C[C@@H]1CN([C@@H](C)CO)S(=O)(=O)c2ccc(-c3ccc(C(=O)N(C)C)cc3)cc2O[C@@H]1CN(C)C(=O)Cc1ccccn1`, the inhibition was -2.65%.
For the molecule `COCC(=O)Nc1ccc2c(c1)C(=O)N(C)[C@@H]1CC[C@H](CC(=O)NCCc3ccccc3)O[C@@H]1CO2`, the inhibition is 6.92%.
Regarding `CCCN(C)C[C@@H]1OCc2cnnn2CCCC(=O)N([C@H](C)CO)C[C@@H]1C`, the inhibition is 0.738%.
On to `Cc1ccc(-c2nn(-c3ccccc3)cc2/C=C2\SC(=S)N(CCCCCC(=O)O)C2=O)o1`, for which the inhibition is -10.8%.
